# Bioassay records from PubChem BioAssay.
# Rows were chosen to be rich in hits. Some 5% of all compounds tested hit in one or more screens of this group.
# USP7 inh: blocks human USP7 ubiquitin-rhodamine cleavage. Q93009. actives 0.3% (n = 47,000). inhibition, % at 20 µM. AID 1645854. purified USP7, Ub-rhodamine cleavage fluorescence
# USP10 block: blocks human USP10 ubiquitin-rhodamine cleavage. actives 1.1% (n = 47,000). inhibition, % at 20 µM. Q14694. purified USP10, Ub-rhodamine fluorescence, 60 min
# USP8 block: blocks human USP8 ubiquitin-rhodamine cleavage; actives 4.2% (n = 47,000); purified USP8, Ub-rhodamine cleavage fluorescence, 30 min; inhibition, % at 20 µM; P40818
# UCHL1 inh: inhibitors of human UCHL1 deubiquitinase | inhibition, % at 20 µM | actives 0.2% (n = 47,000) | P09936 | purified UCHL1, Ub-rhodamine cleavage fluorescence
# Target sequence (P09936 whole entry, looked up): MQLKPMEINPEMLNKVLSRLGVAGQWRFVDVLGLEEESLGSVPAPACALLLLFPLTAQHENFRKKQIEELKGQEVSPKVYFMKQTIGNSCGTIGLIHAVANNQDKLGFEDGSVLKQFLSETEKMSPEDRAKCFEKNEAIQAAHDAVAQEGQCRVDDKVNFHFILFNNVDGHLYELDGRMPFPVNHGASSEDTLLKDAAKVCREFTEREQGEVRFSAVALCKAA
# * hit, by the source's call; · = no result given. No stated cut-off is given here; in the data, active means inhibition above about 30%; inactive means the rest.
SMILES,USP7 inh,USP10 block,USP8 block,UCHL1 inh
COc1cc(OC)c2c(c1)C(=O)C1=C(COC(C)(O)C1)C2=O (stereo unspecified),-12.8,0.3,68.2*,15.9
COc1ccc(NC(=O)CCc2nc3sc4c(c3c(=O)[nH]2)CCCCC4)cc1,0.0,10.2,31.7*,-5.6
Cc1ccc2c(c1)c(=O)c(C(=O)c1ccccc1)cn2CC(=O)Nc1ccc2c(c1)OCCO2,16.8,26.0,29.9,3.9
Cc1cccc(NC(=O)C2CC(=O)NC(N3CCN(c4ccccc4)CC3)=N2)c1 (stereo unspecified),-3.1,3.0,33.9*,1.6
Cc1cccc(NC(=O)CSc2nnc(NC(=O)c3ccc4ccccc4c3)s2)c1,13.2,44.1*,4.7,-1.1
O=c1ccc(-c2cc3ccccc3o2)cn1Cc1ccccc1-c1ccccc1,5.0,25.1,84.1*,38.2*
O=C(c1cc(F)cc(F)c1)N1CCCC(c2[nH]nc3nccnc23)C1 (stereo unspecified),-2.1,-3.3,-35.4,-1.1
CC1=C(c2ccc(C)cc2)S(=O)(=O)N=C1N1CCCN(C(=O)C2CCC2)CC1,-1.7,0.3,0.2,-0.5
CC(C)c1ccc(NC(=O)c2cc3ncc(Br)cn3n2)cc1,-128.0,25.7,61.1*,14.2
O=c1oc2c3c(c(Cl)cc2c2c1CCCC2)OCN(CCc1ccc(F)cc1)C3,2.8,-2.6,41.2*,-4.1
COc1cc(NC(=O)CSc2nc3ncccc3o2)ccc1Cl,-4.5,-3.8,85.4*,7.1
CC(C)(C)C(=O)C1C2C(=O)N(Cc3ccccc3)C(=O)C2C2c3ccccc3C=CN12 (stereo unspecified),-9.3,-6.0,80.6*,0.6
O=C(Cn1c(=O)n(CCC(=O)N2CCc3ccccc3C2)c(=O)c2ccccc21)NCCC1=CCCCC1,11.5,11.2,6.8,4.3
CC(C)NC(=O)N1CCc2nc(C(=O)N3CCCCC3)sc2CC1,1.3,-0.9,-38.9,0.7
COc1ccc(OC(=O)CN(c2cccc(C(F)(F)F)c2)S(=O)(=O)c2ccccc2)cc1,3.1,3.6,-4.5,1.9
Cc1cccc(N2CCN(C(=O)c3ccc(N4C(=O)C(C)CS4(=O)=O)cc3)CC2)c1 (stereo unspecified),0.0,0.5,9.8,0.0
CCS(=O)(=O)N1CCC(c2nc(C)c3c(n2)N(Cc2ccccc2)C(=O)CC3)C1 (stereo unspecified),-3.1,-2.7,-2.9,-2.8
O[C@H]1[C@H](NCc2cccc(C(F)(F)F)c2)[C@@H](c2cncnc2)C[C@H]1O,-24.8,-5.0,61.0*,10.6
Cc1cc(C)nc(NC(=O)c2ccco2)n1,2.0,1.7,14.8,1.3
CC(C)(C)c1nn(-c2ccccc2)c2[nH]c(=O)c(CNCc3ccco3)cc12,16.4,-2.7,38.9*,-9.2
O=C(C1CCN(c2nc3cccnc3s2)CC1)N1CCN(c2ccccn2)CC1,0.1,0.0,-4.5,-0.1
COc1cccc(-n2cnc3cc(C(=O)NCCc4ccccc4)ccc3c2=O)c1,23.0,-5.3,53.8*,4.0
O=C(COC(=O)c1ccccc1NS(=O)(=O)c1ccc2c(c1)OCCO2)c1ccc([N+](=O)[O-])cc1,5.5,15.5,-131.6,-1.4
CCN1C(=O)Cc2cc(NS(=O)(=O)c3ccccc3F)ccc21,4.2,3.0,14.1,2.9
COCC1CN(C(=O)C2CCOCC2)Cc2cnn(C)c21 (stereo unspecified),4.8,-2.2,-42.2,-1.9
SMILES,USP7 inh,USP10 block,USP8 block,UCHL1 inh
O=C(Cn1cnc(S(=O)(=O)N2CCCCC2)c1)Nc1ccc2c(c1)OCO2,3.9,-0.2,59.2*,-1.4
O=C(O)CN1CCC2(CCC1=O)CC(=O)c1cc(Cl)ccc1O2 (stereo unspecified),4.8,-3.0,-12.3,0.1
O=C1CC(/C=C/c2ccccc2)Cc2nc(N3CCN(c4ncccn4)CC3)ncc21 (stereo unspecified),-0.9,0.1,7.8,-0.7
O=C(NCc1cccnc1)c1c2c(NCC3CC3)ncnc2n2ccccc12,-26.4,-2.5,68.2*,-11.2
CCc1ccccc1NC(=O)Cn1c(C)nc2c(c1=O)CCN(Cc1ccccc1)C2,-7.3,-1.4,51.5*,-5.7
COc1ccc(-n2ccc(=O)c(-c3nc(-c4ccccc4F)no3)n2)cc1OC,4.2,-5.8,45.1*,1.6
O=C(CNCc1cccc(Cl)c1)N1CCc2ccccc2C1,-7.5,-1.4,71.9*,3.2
O=C(Cc1nnc2c(-c3nc(C4CC4)no3)cccn12)N1CCCCCC1,-5.2,-3.5,43.1*,-5.3
O=C(Cc1cccnc1)N[C@@H]1CC[C@@H](Oc2ccccc2)[C@@H](O)[C@@H]1O,6.1,2.9,72.8*,5.4
COC(=O)COc1ccc(/C=N/NC(=O)c2ccc(CN3CCc4ccccc4C3)cc2)cc1,1.7,3.8,36.5*,1.5
O=C(Nc1ccccc1)c1cc(-c2ccncc2)n[nH]1,3.9,3.0,2.3,3.2
O=C(CNCc1ccc(Cl)cc1)N1CCCc2ccccc21,-12.4,0.6,0.6,-2.7
COc1cc(NC(=O)c2ccco2)c(OC)cc1NC(=O)CCC(=O)N1CCCC1,1.8,0.0,25.4,1.6
Cc1ccccc1NC(=O)CNc1nc(Nc2ccccc2)nc(Nc2ccccc2)n1,3.0,-0.2,34.4*,0.5
Cc1ccc(-c2cn3ccsc3n2)cc1,-2.0,0.4,-22.3,-0.3
COc1cccc(NC(=O)c2cccc3cn[nH]c23)c1,0.4,-0.3,0.1,0.1
Cc1cc2ncc(-c3ccsc3)c(N)n2n1,-30.2,1.9,2.2,-0.6
O=C(Nc1cccc(Cl)c1)c1cc(-c2cccnc2)n[nH]1,7.8,46.7*,82.8*,4.9
COc1ccc2cc(C(C)C(=O)NCc3cccc(NS(N)(=O)=O)c3)ccc2c1 (stereo unspecified),9.1,12.2,45.5*,8.1
O=C1CC(C(=O)Nc2ccc(Cl)cc2Cl)n2ncc(-c3ccccc3)c2N1 (stereo unspecified),6.1,15.5,-34.7,0.3
CNc1nc2c(c(=O)n1Cc1ccccc1)CN(C(=O)c1ccc3ccccc3c1)CC2,1.8,-0.6,-5.7,0.9
COc1ccc2cc3c(nc2c1)OC(=O)N(CCc1cccc(F)c1)C3,8.2,-0.3,34.6*,3.8
Cc1ccc2[nH]cc(S(=O)(=O)c3cc(F)cc(F)c3)c(=O)c2c1,36.1*,26.0,98.1*,28.2
Cc1ccc(NC(=O)Cc2nnc3c(-c4nc(C5CC5)no4)cccn23)cc1,57.9*,48.3*,97.2*,59.2*
Oc1ccc2ccccc2c1CN1CCN(c2ncccn2)CC1,3.5,0.2,-0.1,1.7
CCN1C(=O)[C@H]2CN(C(C)=O)C[C@H]2C12CCN(S(=O)(=O)c1ccccc1)CC2,0.0,0.0,-31.3,-0.6
Nc1c(-c2ccsc2)cnn1-c1ccccc1,-5.7,6.2,56.6*,0.2
CC(=O)Nc1nsc(N2CCC(C(=O)N3CCN(c4cccc(C)c4C)CC3)CC2)n1,-4.4,-1.5,-64.7,-0.8
COC(=O)c1cn(CC(=O)N2CCCc3ccccc32)c2ccccc12,3.7,0.1,8.6,3.2
